High-throughput results deposited in PubChem BioAssay by National Center for Advancing Translational Sciences (NCATS).
Gal4-VP16 FLuc – counter-screen for ROR gamma inhibitors: Gal4-VP16 reporter; Drosophila S2 Gal4-VP16 UAS-luciferase, luminescence, 20 h; Potency, µM (titrated, usually from 53.6 µM), without a hit: at the highest dose activity, negative = inhibition, most hits filed as inhibitors; 310,000 compounds, 3.5% hits;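 also: Gal4-VP16 expression switched on by copper sulfate through the metallothionein promoter; nearly all actives have a fitted effect of over 50% in size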
DT40 TDP1 CPT – growth inhibition of DT40 Tdp1-/-;hTDP1 cells with camptothecin (screen for TDP1 inhibitors); 420,000 compounds, 12% hits; Potency, µM (doses to about 46.2 µM), for the others: at the highest dose activity change, negative = growth inhibition, hits mostly inhibitors; chicken DT40 Tdp1-/-;hTDP1 cells + 20 nM CPT, ATP luminescence, 48 h; also: nearly all actives have a fitted effect of over 55% in size
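Cell growth measured by CellTiter-Glo luminescence after a minimum 48 h, 37 C compound exposure with 20 nM CPT in Tdp1-knockout DT40 cells stably expressing hTDP1, seeded 400/well; qHTS titration format.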
12-LOX inh – inhibitors of human 12S-lipoxygenase ALOX12. 580,000 compounds, 1.1% hits. Potency, µM (highest dose often 108 µM), for inactives: at the highest dose activity change, negative = inhibition, usual class: inhibitors. purified 12hLO, xylenol orange hydroperoxide absorbance. AID 1671190
Target sequence (P18054 whole entry, looked up): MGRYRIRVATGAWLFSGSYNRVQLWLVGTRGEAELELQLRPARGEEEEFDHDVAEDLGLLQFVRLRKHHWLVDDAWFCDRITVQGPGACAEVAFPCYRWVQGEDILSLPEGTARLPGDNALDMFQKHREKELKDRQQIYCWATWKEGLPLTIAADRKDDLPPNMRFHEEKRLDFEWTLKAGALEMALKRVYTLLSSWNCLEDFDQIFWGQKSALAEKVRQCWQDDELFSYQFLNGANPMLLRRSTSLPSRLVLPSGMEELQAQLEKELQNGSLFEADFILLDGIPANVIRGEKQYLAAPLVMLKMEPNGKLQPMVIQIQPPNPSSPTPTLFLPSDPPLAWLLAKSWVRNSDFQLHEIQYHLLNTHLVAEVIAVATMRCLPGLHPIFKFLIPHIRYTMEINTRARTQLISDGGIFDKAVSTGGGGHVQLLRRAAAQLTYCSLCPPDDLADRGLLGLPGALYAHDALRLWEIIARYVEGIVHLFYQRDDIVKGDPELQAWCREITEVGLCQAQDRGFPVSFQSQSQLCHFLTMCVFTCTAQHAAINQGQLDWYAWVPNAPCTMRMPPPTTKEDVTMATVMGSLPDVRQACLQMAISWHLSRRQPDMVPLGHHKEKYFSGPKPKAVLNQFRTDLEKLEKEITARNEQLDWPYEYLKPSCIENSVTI
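Purified human 12hLO (150 nM final) in 25 mM Hepes, 0.01% Triton X-100, pH 7.0 was preincubated 15 min at room temperature with compound. Then 40 uM arachidonic acid was added, 30 min. Hydroperoxide was read by Fe-XO absorbance ratio 573/405 nm.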
RORgamma inh – inhibitors of mouse ROR gamma transcriptional activity. P51450. Drosophila S2 Gal4-RORgamma UAS-luciferase reporter, 20 h. Potency, µM (highest dose often 53.6 µM), inactives show at the top dose activity change, negative = inhibition, hits mostly inhibitors. 310,000 compounds, 5.4% hits; also: nearly all actives have a fitted effect of over 60% in size
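Stably transfected Drosophila Schneider cells are the test system, with ROR gamma fused to Gal4 and luciferase under UAS control; luminescence is read after 20 hr of 700 uM copper sulfate induction at ambient temperature.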
TDP1 cell noCPT – qHTS for Inhibitors of human tyrosyl-DNA phosphodiesterase 1 (TDP1): qHTS in cells in absence of CPT. DT40 Tdp1-/- hTDP1 cells, no CPT, ATP luminescence, 48 h. Potency, µM (highest dose often 46.2 µM), inactives show at the top dose activity change, negative = growth inhibition, most hits filed as inhibitors. 420,000 compounds, 15% hits. AID 686978, 2013; also: nearly all actives have a fitted effect of over 55% in size
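Stably hTDP1-transfected Tdp1-null chicken DT40 cells were treated with library compounds minus camptothecin and grown for at least 48 hr at 37 °C, after which cellular ATP was quantified by luminescence.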
ELG1 DNA repair – ELG1-dependent DNA repair inhibition. HEK293T ELG1-luciferase reporter, luminescence, 16 h; DNA damage induced by 5-fluorouridine. Potency, µM (titrated, usually from 46.1 µM), for inactives: at the highest dose activity change, negative = inhibition, actives largely listed as inhibitors. 330,000 compounds, 2.3% hits. AID 504467; also: nearly all actives have a fitted effect of over 55% in size
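In this reporter screen, reduction of luminescence relative to DMSO vehicle indicated activity. Compounds and 5-fluorouridine were added together to 2,000 cells per well, incubated for 16 hr at 37 °C, then developed with ONE-Glo.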
Numbers without * were called inactive; i = inactive; ? = inconclusive; . = not tested or not shown; [ ] = dose if it differs, or a comment. Sampled rows, rich in hits. Any-hit rate of the full collection: about 15%. Calls follow the shape of the dose curve; as a rule, active = well fitted curve in the direction sought with a large enough effect; inconclusive = small, poorly fitted or top-dose-only effect, or another doubt; inactive = no such curve, though single readings can be large; an effect the other way counts as inactive or inconclusive. % is scaled to controls: 0 for no effect and ±100 for the full control effect; potency is read from the fitted curve at half-maximal effect.

SMILES	Gal4-VP16 FLuc	DT40 TDP1 CPT	12-LOX inh	RORgamma inh	TDP1 cell noCPT	ELG1 DNA repair
CCc1nc2ccccc2n1Cc1ccc(OC)c(OC)c1	-10%	?	0%[57.4 µM]	-26%	?	-2%
COc1ccc(CC(=O)N2CC(c3nnc(C(C)C)o3)C3(CCOCC3)C2)cc1Cl (stereo not drawn)	.	.	52%	.	.	.
CCCCNC(=O)COC(=O)c1cc(-c2cccs2)nc2ccccc12	.	.	-2%	.	.	.
O=C(c1cc(S(=O)(=O)N2CCCCC2)ccc1Cl)N1CCOCC1	-8%	11%	-4%	-17%	-26%	11%
COc1ccc(NC(=O)N(Cc2cc3cc(OC)c(OC)cc3[nH]c2=O)CC2CCCO2)cc1 (stereo not drawn)	2%	?	3%	22%	?	?
O=C(c1ccc(Cn2ccnc2)o1)N1CC2CC(C1)[C@H]1CCCC(=O)N1C2 (stereo partly drawn)	.	.	-13%	.	.	.
CC1(C(=O)NCCc2ccccc2)Cc2c(-c3cccc(C(F)(F)F)c3)ccnc2O1 (stereo not drawn)	.	?	-11%	.	?	.
CN1CCC(N2CC[C@H](c3nc4ccc(C#N)cc4[nH]3)C2)CC1	.	.	28%[176 µM]	.	.	.
O=C(N/N=C1\CC(c2ccccc2)Oc2ccccc21)c1ccc(O)cc1 (stereo not drawn)	?	?	-14%	-38%	?	18µM*
Cc1cccc(NS(=O)(=O)c2cc(C(=O)OC(C)C(=O)NCc3ccc4c(c3)OCO4)ccc2C)c1 (stereo not drawn)	?	18µM*	10%	?	16µM*	23µM*
Cc1onc(-c2ccccc2Cl)c1C(=O)N1CCCC1	0%	-1%	-11%	-9%	-20%	4%
Cc1ccc([C@H]2N[C@]3(CCCN(Cc4ccc(C(F)(F)F)cc4)C3=O)[C@H]3C(=O)N(C)C(=O)[C@@H]23)cc1	.	21µM*	?	.	13µM*	.
Cc1ccc(NC(=O)CCc2nc3sc4c(c3c(=O)[nH]2)CCCC4)nc1	.	3%	.	.	-28%	14%
CCn1cc(C(=O)NCCc2ccc(Cl)cc2)c(=O)c2cc(S(=O)(=O)N3CCC(C)CC3)ccc21	.	?	?	.	18µM*	.
CCOc1ccc(C(=O)c2ccc(OC)c(O)c2O)cc1	-1%	21µM*	.	-2%	?	.
NC(=O)c1ncn([C@@H]2O[C@H](CNCc3c(OCc4ccccc4F)ccc4ccccc34)[C@@H](O)[C@H]2O)n1	.	6%	8%	.	-9%	.
COc1ccc([C@H]2CC(=O)C=C(c3ccc4cc[nH]c4c3)C2)cc1	.	26µM*	-9%	.	23µM*	?
COC(=O)c1ccc(OC(=O)COc2ccc3oc4c(c3c2)CCCC4)c(OC)c1	.	.	-15%	.	.	.
CCS(=O)(=O)N1Cc2ccccc2CC1C(=O)Nc1nc2ccccc2s1 (stereo not drawn)	4.5µM*	?	-3%	3.5µM*	16µM*	?
Oc1ccc(Nc2nc(-c3ccc(Cl)cc3)nc3ccccc23)cc1	.	?	-25%	.	?	.
COCC(C)n1c(C)cc(C(=O)CSc2nc3ccccc3c(=O)[nH]2)c1C (stereo not drawn)	?	?	?	44%	21µM*	16µM*
CCOC(=O)c1cnc2ccc(OCC)cc2c1NCCCN1CCOCC1	-2%	18µM*	5%	5%	18µM*	-25%
CNC(=O)C1CCCN(S(=O)(=O)c2ccccc2)CCC(=O)NCC1 (stereo not drawn)	.	.	32%	.	.	.
O=C(c1cc(F)ccc1F)C1CCCN(Cc2cccn2-c2ccccn2)C1 (stereo not drawn)	3%	?	-6%	6%	?	4%
O=C(CN1CCN(c2ccccc2Cl)CC1)NC1CCCc2ccccc21 (stereo not drawn)	-2%	?	-24%	0%	?	-15%
SMILES	Gal4-VP16 FLuc	DT40 TDP1 CPT	12-LOX inh	RORgamma inh	TDP1 cell noCPT	ELG1 DNA repair
O=C(Nc1nnc(S(=O)(=O)N2CCc3ccccc32)s1)c1ccccc1Cl	.	?	-17%	.	?	.
CC(C)CCNC(=O)c1cnc2n1CCN(Cc1cccs1)CC2	.	.	9%[176 µM]	.	.	.
CCN(CC)S(=O)(=O)c1ccc(NC(=O)CCc2c(C)nc3cc(-c4ccc(Cl)cc4)nn3c2C)cc1	.	4.6µM*	-24%	.	3.7µM*	.
CC1(C)Cc2c(sc3c2c(=N)n(Cc2ccco2)c(=O)n3Cc2ccc(Cl)cc2)CO1	-15%	-110%	6%	39%	?	5.8µM*
Cc1cc(C)c(/C=C/c2onc(C)c2S(=O)(=O)N2CCC(C(=O)Nc3ccc(Cl)c(C(F)(F)F)c3)CC2)c(C)c1	.	4.1µM*	-20%	.	5.8µM*	.
C/C=C/c1c(C)nc2sc(C#N)c(N)c2c1C	.	.	-5%	.	.	.
Cc1nc2c(c(C)nn2-c2ccccc2)c(C)c1CCC(=O)NCCCOC(C)C	-11%	-27%	-9%	-6%	21µM*	-18%
Cc1cccc(C(=O)NNC(=S)NC(=O)c2ccccc2)c1	.	18µM*	122%	.	21µM*	.
C[C@H](NC(=O)c1nc[nH]c1C(=O)NCC(=O)OCc1ccccc1)c1ccccc1	?	?	8%	14µM*	18µM*	-19%
CCOC(=O)N1CCc2c(sc3c2c(=O)n(-c2ccc(CC)cc2)c(=O)n3CC(=O)c2ccc(F)cc2)C1	.	13µM*	-22%	.	?	.
COc1ccc(CCNC(=O)c2ccc(S(=O)(=O)N(C)c3ccccc3)cc2)cc1OC	-7%	?	16%	?	23µM*	2%
C=CCNc1nc(NCc2cccc(OC)c2)c2sc(-c3ccccc3)cc2n1	.	5.8µM*	?	.	4.1µM*	.
COC(=O)c1ccc([C@H]2Nc3ccc(S(=O)(=O)Nc4ccc(C)cc4)cc3[C@H]3C=CC[C@H]32)cc1	.	13µM*	?	.	15µM*	.
COc1ccc(-c2csc(C(O)c3ccc(F)c(F)c3)n2)cc1 (stereo not drawn)	.	18µM*	?	.	13µM*	.
CN(C)c1ccc(C(=S)N2CCN(c3ccc([N+](=O)[O-])cc3)CC2)cc1	9%	15µM*	?	6%	21µM*	-16%
CCCCOC(=O)Nc1ccccc1N=C1CCC/C1=C\c1ccccc1	.	.	-19%	.	.	.
CC(C)C(NC(=O)C12CC3CC(CC(C3)C1)C2)C(=O)NC1=NCCS1 (stereo not drawn)	-4%	.	.	18µM*	.	?
Cc1cc(C2=NNC(=Nc3ccccc3)SC2)c(C)n1C	-4%	?	14µM*	6%	?	?
